# Screen size: about 340,000 compounds; about 5,100 (1.5%) were called active.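 How the source made its calls: active means mean Tm shift, scaled 0 neutral to 100 positive control, at about 1.3% or above, every replicate too (limit read from the data); inconclusive means no clear call, values can overlap the other calls; inactive means the rest.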 What follows is part of a selection rich in actives, with near analogues and random picks from the rest.
# Target: Fibroblast growth factor 22 (Homo sapiens) (UniProt Q9HCT0)
# Test: binders of human FGF22 protein, primary screen, FGF22 synaptogenesis inhibitor project, biophysical, thermal shift, single point (AID 651658)
# Settings: recombinant FGF22 thermal shift, SYPRO orange fluorescence; at 9.99 µM; hits give high values; percent of sucrose octasulfate shift, DMSO zero
# Chain of Fibroblast growth factor 22 (Homo sapiens) (Q9HCT0 whole entry, looked up): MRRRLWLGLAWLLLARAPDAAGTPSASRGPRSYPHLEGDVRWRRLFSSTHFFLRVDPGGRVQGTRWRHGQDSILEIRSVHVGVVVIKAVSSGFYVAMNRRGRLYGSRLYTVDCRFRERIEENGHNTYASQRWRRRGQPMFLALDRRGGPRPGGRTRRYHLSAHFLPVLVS
row,SMILES,"activity (Tm shift, normalised)"
1,C[C@H]1CN([C@@H](C)CO)C(=O)c2cc(NC(=O)Cc3cn(C)c4ccccc34)ccc2O[C@@H]1CN(C)Cc1ccc(Cl)c(Cl)c1,0.161% (inactive)
2,C[C@@H]1CN([C@H](C)CO)C(=O)c2cc(NS(=O)(=O)c3ccccc3)ccc2O[C@@H](C)CCCCO[C@H]1CN(C)S(=O)(=O)c1ccc(Cl)cc1,-0.893% (inactive)
3,COc1cc(OC)cc(-c2nnc(N(C)C(=O)c3ccncc3)s2)c1,-0.259% (inactive)
4,O=C(Nc1ccccc1F)N1[C@H](CO)[C@H]2c3ccccc3NC[C@H]21,1.7% (active)
5,CCCN1C[C@@H](C)[C@@H](OC)CN(C)C(=O)c2cc(NC(=O)CC(F)(F)F)ccc2OC[C@H]1C,0.002% (inactive)
6,C[C@@H]1CCCCO[C@@H](CN(C)Cc2ccc(C(=O)O)cc2)[C@H](C)CN([C@@H](C)CO)C(=O)c2cc(NC(=O)Nc3ccc(C(F)(F)F)cc3)ccc2O1,-0.357% (inactive)
7,CCCNC(=O)C[C@@H]1CC[C@H]2[C@@H](COC[C@@H](O)CN2Cc2ccccc2F)O1,0.109% (inactive)
8,COc1ccc(C(=O)CSc2nnnn2C)c(OC)c1,43% (active)
9,CCCCN1CC(N2CCN(Cc3cccc(C)c3)CC2)CS1(=O)=O (stereo unspecified),1.92% (active)
10,CCOC(=O)c1c(NC(=S)NC(=O)/C=C/c2cccs2)sc(C)c1C,0.207% (inactive)
11,CO[C@@H]1CN(C)C(=O)c2ccc(NC(=O)Nc3ccccc3)cc2OC[C@@H](C)N(C(=O)CN(C)C)C[C@H]1C,-0.352% (inactive)
12,CCC(=O)N1C[C@@H](C)[C@H](OC)CN(C)C(=O)c2ccc(NC(=O)COC)cc2OC[C@@H]1C,0.031% (inactive)
13,O=[N+]([O-])c1ccc(F)cc1Oc1nc(-c2cccnc2)nc2ccccc12,43.2% (active)
14,Cc1ccc(S(=O)(=O)NCCC(=O)Nc2cccc(S(N)(=O)=O)c2)cc1C,-0.18% (inactive)
15,COc1cc(NC(=O)COC(=O)c2cnc(C)cn2)c(C)cc1[N+](=O)[O-],43.3% (active)
16,C[C@@H]1CN([C@@H](C)CO)C(=O)Cc2cc(NC(=O)Cc3cn(C)c4ccccc34)ccc2O[C@H]1CN(C)Cc1ccc(C(=O)O)cc1,0.077% (inactive)
17,C[C@@H]1CN([C@H](C)CO)C(=O)c2cc(NS(=O)(=O)c3cn(C)cn3)ccc2O[C@@H](C)CCCCO[C@@H]1CN(C)C(=O)CCC(F)(F)F,-0.484% (inactive)
18,CCc1ccccc1NC(=O)Cc1cn(C)c2ccccc12,43.6% (active)
19,COc1ccc(S(=O)(=O)Nc2ccc3c(c2)C(=O)N([C@H](C)CO)C[C@@H](C)[C@H](CN(C)C(=O)c2ccncc2)OCCCC[C@@H](C)O3)cc1,-0.014% (inactive)
20,COc1ccc(CN(C)C[C@H]2OCCCC[C@@H](C)Oc3ccc(NS(=O)(=O)c4ccccc4)cc3C(=O)N([C@@H](C)CO)C[C@@H]2C)cc1,0.068% (inactive)
21,CCC(O)CNc1nc(-n2nc(C)cc2C)nc2sc3c(c12)CC(C)(C)OC3 (stereo unspecified),-0.058% (inactive)
22,CC(C)c1cc(N=O)cc(C(C)C)c1O,-0.097% (inactive)
23,CC(=O)N1c2ccc(S(=O)(=O)N3CCC(C(=O)NC4CCCCC4C)CC3)cc2CC1C (stereo unspecified),0.24% (inactive)
24,COCCn1cnc2c1c(=O)n(Cc1ccc(Br)cc1)c(=O)n2Cc1ccccc1,0.138% (inactive)
25,Cc1ccc(CN2CCN(Cc3ccccc3-c3ccco3)CC2CCO)o1 (stereo unspecified),43.4% (active)
26,CNS(=O)(=O)c1ccc(NC(=O)Nc2ccc3c(c2)OCO3)cc1,-0.016% (inactive)

row,SMILES,"activity (Tm shift, normalised)"
1,Cc1ccc(S(=O)(=O)N[C@H]2CCC[C@@H]2O)cc1,-0.275% (inactive)
2,CCOc1ccc(-c2cc(C(=O)N/N=C/c3ccc(O)cc3)c3ccccc3n2)cc1,0.307% (inactive)
3,O=C(Nc1cc(F)ccc1F)N[C@@H]1C=C[C@@H](CC(=O)N2CCc3ccccc3C2)O[C@@H]1CO,-0.137% (inactive)
4,Cc1ccc(CS(=O)(=O)CCC(=O)NCc2ccc(F)cc2)cc1,-0.138% (inactive)
5,CC1=CC2=NC(=O)/C(=C/c3coc4ccccc4c3=O)C(=N)N2O1,0.039% (inactive)
6,Cc1ccc(S(=O)(=O)N(C)C)cc1NC(=O)c1ccccc1Br,-0.075% (inactive)
7,O=C(C[C@H]1CC[C@H]2[C@@H](COC[C@H](O)CN2C(=O)c2ccccc2F)O1)NCc1ccccc1,0.053% (inactive)
8,CCOc1ccc(S(=O)(=O)NCCC(=O)N2CCCCCCC2)cc1,0.162% (inactive)
9,Cc1ccc2[nH]c(=O)c(CN3CCCCC3)c(-c3ccccc3)c2c1,43.2% (active)
10,CC(CC(=O)O)CC(=O)NNC(=O)c1cccc(Br)c1 (stereo unspecified),-0.089% (inactive)
11,C[C@@H]1CN([C@H](C)CO)C(=O)c2cc(N(C)C)ccc2O[C@@H](C)CCCCO[C@@H]1CN(C)C(=O)CCCN(C)C,-0.859% (inactive)
12,COC(=O)c1ccc(NC(=S)Nc2cccc(C)n2)cc1,42.2% (inactive)
13,CCCN1[C@@H]2c3ccc(C4=CCCC4)c(=O)n3C[C@@H]2[C@@H](CO)[C@@H]1C(=O)NCc1ccccn1,-0.078% (inactive)
14,Cc1ccc(C(=O)C[n+]2cc(-c3ccccc3)n3c2CCCCC3)cc1,44.4% (active)
15,C[C@H](CO)N1C[C@H](C)[C@H](CN(C)CC2CCCC2)Oc2ncc(Br)cc2C1=O,-0.016% (inactive)
16,COc1ccc2c3c(n(C)c2c1)[C@H](CO)N(Cc1ccccc1)CC31CN(C(=O)c2ccccc2F)C1,-0.032% (inactive)
17,O=C(NCCc1c[nH]c2ccccc12)C(=O)NCC1CCCO1 (stereo unspecified),1.53% (active)
18,COc1ccc(NC(=O)Nc2ccc3c(c2)C(=O)N([C@H](C)CO)C[C@H](C)[C@@H](CN(C)Cc2ccc(C(=O)O)cc2)OCCCC[C@H](C)O3)cc1,-0.009% (inactive)
19,CN1C(=O)c2cccc3c(N)ccc(c23)C1=O,28.3% (active)
20,Cc1ccc(S(=O)(=O)N(C)C[C@@H]2Oc3c(NC(=O)c4nc5ccccc5s4)cccc3C(=O)N([C@H](C)CO)C[C@@H]2C)cc1,-0.725% (inactive)
21,C/C=C/c1ccc(OCC(O)CN2CCCCCCC2)c(OC)c1 (stereo unspecified),0.015% (inactive)
22,O=C(C[C@@H]1CC[C@@H]2[C@H](COC[C@H](O)CN2C(=O)C2CC2)O1)NCc1ccncc1,0.141% (inactive)
23,CNC[C@@H]1Oc2ccc(NC(=O)C3CCCCC3)cc2CC(=O)N([C@@H](C)CO)C[C@H]1C,0.125% (inactive)
24,CCOC(=O)CNC(=O)/C(=C\c1ccc(F)cc1)NC(=O)c1ccccc1,0.033% (inactive)
25,COc1ccc2c3c([nH]c2c1)[C@H](CO)N(Cc1ccccc1Cl)CC31CN(C(=O)C2CC2)C1,0.006% (inactive)

# — PubChem BioAssay AID651658 (Broad Institute, 2012)
